Akt phos inh – inhibitors of Akt phosphorylation. Neuro2A IGF-stimulated pAkt S473 HTRF, 20 min; hits give low values. activity change, % for hits at 50 µM. 360,000 tested, 0.32% active; in the data active = activity change below about -80%; inconclusive = mostly about -51% to -80%
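Single-point screen (50 µM final compound) in Neuro2A cells stimulated 20 min with 6 nM IGF at 37 deg C. After lysis, Ser473-phosphorylated Akt read by HTRF (ex 330 nm, em 615/665 nm) as the 665/615 ratio.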
ClpP mod – qHTS Assay for Activators of ClpP; purified B. subtilis ClpP, FRET peptide cleavage, 20 min; Potency, µM (doses to about 57.5 µM); 340,000 tested, 1.9% active; AID 651965, 2013; active = well fitted falling curve with a large enough effect; inconclusive = small, poorly fitted or top-dose-only effect; inactive = no such curve, though single readings can be large or run the other way; also: the source files actives as falling curves though it sought activators and does not explain the sign; nearly all actives have a fitted effect of over 65% in size
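FRET quenching reversal measured ClpP activation: 10 microg/mL B. subtilis ClpP at pH 8 with the FRET-FV decapeptide, read at 430 nm after 320 nm excitation. The 20-min minus 0-min signal was scaled between DMSO/no-enzyme wells and ADEP (5.8 microM final).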
RXFP1 antag – blocks the human relaxin receptor RXFP1 | AID 1259400 | HEK293-RXFP1, relaxin-stimulated cAMP HTRF, 30 min; hits give low values | Q9HBX9 | 350,000 tested, 0.59% active | activity change, negative = inhibition, % at 57.5 µM;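 active = activity change of -60% or lower, but not beyond a set lower limit; inconclusive = change between -60% and -40%, or beyond the set limit; inactive = change above -40%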
Target sequence (Q9HBX9 whole entry, looked up): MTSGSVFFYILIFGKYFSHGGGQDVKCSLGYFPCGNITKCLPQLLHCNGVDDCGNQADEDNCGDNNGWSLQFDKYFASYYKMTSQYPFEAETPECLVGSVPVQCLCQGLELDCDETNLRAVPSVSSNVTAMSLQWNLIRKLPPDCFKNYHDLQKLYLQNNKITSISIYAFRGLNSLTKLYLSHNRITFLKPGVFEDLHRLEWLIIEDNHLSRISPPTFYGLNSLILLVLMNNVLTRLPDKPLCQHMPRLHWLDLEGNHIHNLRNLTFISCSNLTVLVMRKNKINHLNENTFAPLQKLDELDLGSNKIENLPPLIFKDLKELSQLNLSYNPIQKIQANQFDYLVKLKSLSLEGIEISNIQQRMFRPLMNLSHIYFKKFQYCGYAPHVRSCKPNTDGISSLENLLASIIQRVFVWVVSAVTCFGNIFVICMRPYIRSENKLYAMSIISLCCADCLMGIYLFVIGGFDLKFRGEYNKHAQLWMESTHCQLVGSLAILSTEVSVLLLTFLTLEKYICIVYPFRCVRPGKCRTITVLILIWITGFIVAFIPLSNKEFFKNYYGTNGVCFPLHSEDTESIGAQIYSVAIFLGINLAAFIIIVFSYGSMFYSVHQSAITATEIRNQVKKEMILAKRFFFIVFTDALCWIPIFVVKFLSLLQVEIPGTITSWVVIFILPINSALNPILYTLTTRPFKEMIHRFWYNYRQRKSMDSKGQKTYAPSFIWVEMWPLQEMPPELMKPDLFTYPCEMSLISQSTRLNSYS
gsp antagonist – antagonists of gsp mutant (McCune-Albright syndrome); gsp-mutant cells, cAMP HTRF, 30 min; Potency, µM (top dose mostly 76.9 µM), hits mostly inhibitors; 340,000 tested, 0.4% active; calls by dose curve; cell line not stated here;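 also: intracellular cAMP measured with PDE inhibitor Ro 20-1724 present during compound exposure; nearly all actives have a fitted effect of over 65% in size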
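HTRF cAMP measurement after 30 min RT detection following 30 min, 37C compound treatment alongside […] (added as 300 uM solution) in G418-selected cells seeded at 2000/well and grown 16–24 h.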
RXFP1 ag – activates the human relaxin receptor RXFP1; AID 2676; Q9HBX9; Potency, µM (series often up to 57.5 µM), hits mostly activators; 370,000 tested, 0.3% active; HEK293T-RXFP1 cAMP TR-FRET, 30 min; response scale: percent of porcine relaxin response, buffer zero; also: nearly all actives have a fitted effect of over 60% in size
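HEK293T cells stably expressing RXFP1 were pretreated with the PDE4 inhibitor Ro 20174, exposed to compounds for 30 min at 37C, lysed, and cAMP was read by TR-FRET. Data normalized to buffer (basal) and 29 nM porcine relaxin (100%).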
gsp agonist – gsp mutant agonism. gsp mutant cells, cAMP HTRF, 30 min. Potency, µM (highest dose often 76.9 µM), most hits filed as activators. 340,000 tested, 0.13% active. AID 624287; active = well fitted activation curve with a large enough effect; inconclusive = small, poorly fitted or top-dose-only effect, or another doubt; inactive = no such curve, though single readings can be large or run the other way; cell line not stated here;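 also: phosphodiesterase inhibitor Ro 20-1724 added with compounds to block cAMP breakdown; nearly all actives have a fitted effect of over 60% in size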
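Cells stably selected in G418 were plated at 2000/well, grown 16-24 hr, then given compounds in DMSO with the PDE inhibitor […] (300 uM solution added) for 30 min at 37C; cAMP was read by HTRF.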
ClpP inh valid – inhibits B. subtilis ClpP protease, hit validation | shares compounds with ClpP mod | purified B. subtilis ClpP, FRET-FV substrate cleavage, 20 min | Potency, µM (titrated, usually from 57.5 µM), actives largely listed as inhibitors | 470 tested, 40% active; also: nearly all actives have a fitted effect of over 70% in size
Numbers stand for hits; 0 = inactive; ? = inconclusive; - = not tested or not shown; [ ] = another dose, or the depositor's remark. This is a sample that favours compounds with a hit; in the whole collection about 2.7% have one here. Unless noted, calls follow the shape of the dose curve; as a rule, active = well fitted curve in the direction sought with a large enough effect; inconclusive = small, poorly fitted or top-dose-only effect, or another doubt; inactive = no such curve, though single readings can be large; an effect the other way counts as inactive or inconclusive.

SMILES | Akt phos inh | ClpP mod | RXFP1 antag | gsp antagonist | RXFP1 ag | gsp agonist | ClpP inh valid
Cc1cc(F)ccc1NC(=O)c1csc2c1CCC(C)C2 (configuration not stated) | - | 0 | - | - | 0 | - | -
Cn1c(-c2ccc(CN3CCCCC3)o2)nc2ccccc21 | 0 | 3.55µM | 0 | 0[15.4 µM] | 0 | 0 | 17.2µM
Cc1ccc(CCNC(=O)c2cc(C)nc3c2c(C)nn3-c2ccc(C)cc2)cc1 | - | 0 | 0 | - | 0 | - | 27.3µM
Cc1cc(NC(=O)CCNS(=O)(=O)c2cccc3nsnc23)ccc1Br | - | 0 | - | - | 0 | - | -
Cc1cc(C)c2c(CC(=O)Nc3c(C(=O)Nc4ccc(Cl)cc4)oc4ccccc34)coc2c1 | - | 7.94µM | 0 | - | 0 | - | 0
CCOC(=O)N1CCN(S(=O)(=O)c2ccc(C(=O)Nc3nc4ccccc4s3)cc2)CC1 | 0 | 0 | 0 | 0 | ? | ? | ?
Cn1c(NCCN2CCOCC2)nc2c1c(=O)n(Cc1cccc(Cl)c1)c(=O)n2C | 0 | 3.16µM | 0 | 0 | 0 | 0 | 0
CCCn1cc(CN2CCC(n3nccc3NC(=O)c3ccccc3)CC2)c(C)n1 | 0 | 3.16µM | 0 | 0 | 0 | 0 | 0
CCCN1CNc2c(c(=O)[nH]c(=S)n2CCc2ccc(Cl)cc2)C1 | - | 0 | - | - | - | - | -
CCCCCNC(=O)C(c1cccc2ccccc12)n1c(=O)c(-c2cc3ccccc3[nH]2)nc2ccccc21 (configuration not stated) | 0 | 0 | - | - | - | - | 0
Cc1ccc2[nH]c3c(c2c1)CCCC3=O | 0 | ? | 0 | 0 | 0 | 0 | -
CCCC(=O)Nc1cc(-c2nc3ncccc3o2)ccc1C | - | 3.16µM | 0 | 0 | 0 | 0 | 24.3µM
O=C(c1ccncc1)N1CCN(S(=O)(=O)c2cccc(Cl)c2)CC1 | 0 | 3.16µM | 0 | 0 | 0 | 0 | 0
CC(C)CCNC(=O)c1c[nH]c2ccc(S(=O)(=O)N3CCC4(CC3)OCCO4)cc2c1=O | 0 | ? | - | 0 | 0 | 0 | -
Cc1ccc(/C=C/c2nc3ccccc3n2S(=O)(=O)c2cccc(Cl)c2)cc1 | - | 10µM | 0 | - | 0 | - | ?
CNC(=S)N(Cc1ccco1)Cc1cc2cc3c(cc2[nH]c1=O)OCCO3 | 0 | ? | 0 | 0 | 0 | ? | -
CN1C(=O)S/C(=C\c2ccccc2OCc2ccc(C(=O)O)cc2)C1=O | 0 | - | 0 | ? | 0 | 0 | -
Clc1ccc2nc3ccccn3c2c1 | 0 | 2.51µM | 0 | 0 | 0 | 0 | ?
COCCCNC(=O)c1c(N)n(-c2cccc(S(N)(=O)=O)c2)c2nc3ccccc3nc12 | - | 8.91µM | 0 | ? | 0 | 0 | ?
NNC(=O)CSc1cccc2cccnc12 | 0 | ? | 0 | 0 | 0 | ? | -
NC(=O)COc1ccc2cc(-c3ccc(F)cc3)c(=O)oc2c1 | 0 | - | 0 | 0 | 0 | 0 | -
COc1ccc(C(=O)Nc2ccc(N3CCOCC3)cc2)cc1S(=O)(=O)NC1CCCC1 | 0 | 8.91µM | 0 | 0 | 0 | 0[15.4 µM] | 0
CCOc1ccccc1N1CC(C(=O)Nc2ccc3c(c2)OCCO3)CC1=O (configuration not stated) | 0 | 7.94µM | 0 | 0 | 0 | 0[15.4 µM] | 0
CCc1ccc(C2CC(=O)c3c([nH]c(C(=O)OCC4CCCCC4)c3C)C2)cc1 (configuration not stated) | - | 0 | 0 | - | 0 | - | -
CCCN(CCC(=O)Nc1cc(OC)cc(OC)c1)CC1CC1 | 0 | 0 | 0 | 0 | 0 | 0 | 0
SMILES | Akt phos inh | ClpP mod | RXFP1 antag | gsp antagonist | RXFP1 ag | gsp agonist | ClpP inh valid
Cc1cccc(NS(=O)(=O)c2cccc(C(=O)NCC(c3ccco3)N3CCCCC3)c2)c1 (configuration not stated) | 0 | 3.16µM | 0 | 0 | 0 | 0[15.4 µM] | 0
COc1ccc(-c2cc(C(=O)Nc3c(Cl)cc(Cl)cc3Cl)c3ccccc3n2)cc1OC | 0 | 0 | - | 0 | 0 | 0 | 21.7µM
Cc1c2c(nc3c(C(=O)NC4CCCC4)cnn13)CCCC2 | 0 | 7.08µM | 0 | 0 | 0 | ? | 21.7µM
CC(=O)c1ccc(NC(=O)Cn2c(=O)oc3cc(S(=O)(=O)N4CCCCC4)ccc32)cc1 | - | 0 | - | - | 0 | - | -
CCn1c(SCC(=O)NC2CC2)nnc1-c1cccs1 | 0 | 0 | 0 | 0 | 0 | 0 | -
CCCCNC(=O)c1c[nH]c2ccc(S(=O)(=O)N3CCOCC3)cc2c1=O | 0 | - | 0 | 0 | 0 | 0[15.4 µM] | -
CC(C)C[C@@H](CN=[N+]=[N-])N1CCN(CCc2ccccc2)CCC1=O | - | 0 | - | - | - | - | -
CCN(CC)C1=CC2=CC(=C(C#N)C#N)CCC2CC1 (configuration not stated) | 0 | - | 0 | 0 | 0 | 0[15.4 µM] | -
COc1ccccc1COc1ccc2c(C)c(CC(=O)O)c(=O)oc2c1C | 0 | 0 | 0 | 0 | 0 | 0 | -
COc1ccc(NS(=O)(=O)c2cc(C(=O)N(C)CCc3ccccn3)ccc2Cl)cc1 | 0 | 0 | 0 | 0 | - | ? | -
O=C(NNc1ccccc1F)c1sccc1Cl | - | 0 | - | - | - | - | -
CCCCCc1cc(=O)oc2c(C(CCN3CCCC3)c3ccc(N(C)C)cc3)c(OC)cc(OC)c12 (configuration not stated) | 0 | 0 | - | 0 | 0 | - | 0
CCOC(=O)c1cc2occc2n1CC(=O)N1CCCc2ccccc21 | 0 | 0 | 0 | ? | 0 | 0 | 0
O=C(O)c1ccccc1NC(c1ccccc1)c1ccc2cccnc2c1O (configuration not stated) | 0 | 0 | 0 | 0 | - | 0 | ?
COc1ccc(OCC(O)Cn2c(NCCO)nc3c2c(=O)n(C)c(=O)n3C)cc1 (configuration not stated) | - | 0 | 0 | - | 0 | - | -
Nc1c(C(=O)NCCN2CCOCC2)c2nc3ccccc3nc2n1-c1cccc(F)c1 | 0 | 10µM | 0 | 0 | 0 | 0 | 21.7µM
Fc1ccc(CNc2cnccn2)cc1 | 0 | 3.16µM | 0 | 0 | 0 | 0 | 21.7µM
COc1ccc(NC2=CC(c3ccc(F)cc3)N(c3ccc(OC)cc3)C2=O)cc1 (configuration not stated) | 0 | 0 | 0 | 0 | 0 | 0 | ?
Cn1c(=O)c2c(nc(N3CCOCC3)n2C)n(C)c1=O | 0 | 0 | 0 | 0 | 0 | 0 | -
Cn1cnc(S(=O)(=O)N2CCCC(C(=O)NCc3ccccc3)C2)c1 (configuration not stated) | - | 0 | 0 | - | 0 | - | -
O=C(NCc1cccs1)c1ccc2c(=O)n3nc(Nc4ccccc4)sc3nc2c1 | - | 0 | 0 | - | ? | - | -
Oc1ccc(Cl)cc1C=Nc1ccccc1Br | 0 | ? | 0 | 0 | 0 | 0 | -
O=C(NC1CCCCC1)C(c1cccc2ccccc12)n1c(=O)c(-c2cc3ccccc3[nH]2)nc2ccccc21 (configuration not stated) | 0 | 0 | - | - | - | - | 0

Screens deposited in PubChem by National Center for Advancing Translational Sciences (NCATS).
